Test results published in PubChem BioAssay (NCI).
Compounds without any hit were thinned out: in the full panel of roughly 79,000, 15% have a hit. Active and inactive are the calls of the source. Cut-off read from the data, not from the text of the source: active = growth inhibition above about 70%; inactive = the rest.

Experiments:
[1] = NCI Yeast Anticancer Drug Screen. Data for the rad50 strain (AID 155);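 note: 0% = growth of vehicle-only cultures of the same strain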; conditions: S. cerevisiae rad50 strain growth inhibition; at 50.0 µM; stronger effect = higher value
In short: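 Growth of the mutant yeast was measured after compound exposure and referenced to vehicle-treated cultures.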

[2] = NCI Yeast Anticancer Drug Screen. Data for the mec2-1 strain (AID 157); conditions: S. cerevisiae mec2-1 strain, at 50.0 µM, stronger effect = higher value
In short: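 Vehicle-treated cultures served as reference for growth inhibition of compound-exposed mec2-1 yeast.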

[3] = NCI Yeast Anticancer Drug Screen. Data for the sgs1 mgt1 strain (AID 161);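 note: 0% = growth of cultures given vehicle only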; conditions: S. cerevisiae sgs1 mgt1 strain, at 50.0 µM, stronger effect = higher value
In short: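 Genetically altered yeast, compound exposure, growth inhibition relative to vehicle.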

[4] = NCI Yeast Anticancer Drug Screen. Data for the cln2 rad14 strain (AID 165);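 note: 0% = growth equal to vehicle treated cultures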; conditions: S. cerevisiae cln2 rad14 strain, at 50.0 µM, stronger effect = higher value
In short: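 Each compound was tested on cln2 rad14 yeast. Inhibition of growth was calculated against vehicle-exposed controls.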

[5] = NCI Yeast Anticancer Drug Screen. Data for the bub3 strain (AID 167); conditions: S. cerevisiae bub3 mutant strain, at 50.0 µM, stronger effect = higher value
In short: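 Whole-cell yeast assay. The mutant strain was incubated with compounds, and growth inhibition was determined by comparison with vehicle-treated cells.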

[6] = NCI Yeast Anticancer Drug Screen. Data for the mlh1 rad18 strain (AID 175); conditions: S. cerevisiae mlh1 rad18 strain growth inhibition; at 50.0 µM; stronger effect = higher value
In short: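 Vehicle-treated cultures served as the reference for growth inhibition in a yeast strain carrying DNA damage repair alterations exposed to each compound.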

Measured: growth inhibition

CCCCn1c(=O)c2c(ncn2C)n(C)c1=O
inactive: [1] 16.8% | [2] 16.6% | [3] 9.75% | [4] -9.25% | [5] -2.45% | [6] 6.2%

O=S1(=O)CC(Cl)C(I)C1 (stereo unspecified)
active: [1] 99.4% | [2] 99.7% | [3] 99.5% | [4] 98.8% | [5] 99.5% | [6] 99.2%

CCOC1(OCC)CCC2(CC1)c1ccccc1-c1ccccc12
inactive: [1] 9.5% | [2] 15.8% | [3] 2.95% | [4] 1.15% | [5] -7.45% | [6] 14.8%

C=C1C2C[C@@H]3OC4CC5O[C@]6(CC5OC4C(C)C3OC(=O)CC3CC[C@@H]4OC5C7OC8C[C@](CCC9CC(=C)[C@H](CCC(C[C@H]1C)O2)O9)(OC7C4O3)O[C@@H]85)C[C@@H]1O[C@@]2(CC(C)[C@@H]3OC(CC(=O)CCO)C(O)C[C@@H]3O2)CC(C)[C@@H]1O6 (stereo partly specified)
active: [1] 84.5% | [2] 88.5% | [3] 88.6% | [4] 84.5% | [5] 87.5% | [6] 87.3%

COc1cc(C=Nc2cc(Cl)c(N=O)c(Cl)c2)ccc1N(CCCCl)CCCCl
inactive: [1] 33.4% | [2] -13% | [3] 40.8% | [4] -15.8% | [5] 2.2% | [6] 12.3%

Cn1c([N+](=O)[O-])cnc1CN1CCN(CCO)CC1
inactive: [1] -2.9% | [2] -6.95% | [3] -39.1% | [4] 26.7% | [5] -20.3% | [6] 3%

CCSc1nnc(-c2ccccc2)nc1Cc1ccc(OC)cc1
inactive: [1] -38.2% | [2] -13.2% | [3] -62.7% | [4] -12.8% | [5] -30.5% | [6] -39.5%

Cc1ccc(NC(=S)N(C)C)cc1
inactive: [1] 14.5% | [2] 15.9% | [3] -10.6% | [4] -71.8% | [5] 22.4% | [6] -23.9%

CCNC(=O)C(C(=O)O)c1ccccc1 (stereo unspecified)
inactive: [1] 1.8% | [2] -5.55% | [3] 5.15% | [4] -21.1% | [5] -13.9% | [6] 5.2%

Cc1cc(C)c(C2CNCc3cc4c(cc32)CNCC4c2c(C)cc(C)cc2C)c(C)c1 (stereo unspecified)
inactive: [1] -16.3% | [2] -32.8% | [3] -46% | [4] -44.9% | [5] -62.8% | [6] -131%

CCOC(=O)/C(O)=C(/C=N\C(=S)Nc1ccccc1Cl)C(=O)OCC
inactive: [1] -44% | [2] -55.3% | [3] -28.4% | [4] 5.35% | [5] -26.2% | [6] -41.4%

COCCc1ccncc1
inactive: [1] -0.85% | [2] -35.3% | [3] -31.3% | [4] -6.45% | [5] -15.8% | [6] -7.9%

CCN(CC)Cc1ccccc1COC(=O)c1ccc(OC)cc1
inactive: [1] -0.1% | [2] -3.45% | [3] 14.8% | [4] -15.2% | [5] -7.25% | [6] 11.3%

O=c1oc2ccc([N+](=O)[O-])cc2cc1-c1csc(-c2ccccc2)n1
inactive: [1] 3% | [2] -9.35% | [3] -7.05% | [4] 7.45% | [5] -26.3% | [6] -48.8%

C[C@H](N)C(=O)/C=C/c1ccccc1
inactive: [1] -18.8% | [2] -30.6% | [3] -6.05% | [4] 14.9% | [5] 8.8% | [6] -8.5%

CC(=O)C1=C(C)NC2C=CC=CN12 (stereo unspecified)
inactive: [1] 3.95% | [2] -6.9% | [3] 15.5% | [4] 17.9% | [5] 7.3% | [6] 12.9%

Clc1cc(Cl)nc(Cl)n1
inactive: [1] 2.4% | [2] -7.1% | [3] -4.95% | [4] 21.1% | [5] 4.6% | [6] -1.65%

OC1(c2cccc(Cl)c2)C2=NCCCN2c2ccccc21 (stereo unspecified)
inactive: [1] 5.05% | [2] 8.45% | [3] 6.7% | [4] 21.6% | [5] -28.4% | [6] 5.75%

CCC1CN2CCc3c([nH]c4ccccc34)[C@@](C(=O)OC)(c3cc4c(cc3OC)N(C)C3C(O)(C(=O)OC)C(C(=O)OC)C5(CC)C=CCN6CCC43C65)C[C@@H](C2)[C@@H]1C(C)(C)C (stereo partly specified)
inactive: [1] -6.3% | [2] -10% | [3] -9% | [4] -13.6% | [5] -36.3% | [6] -72.7%

O=[N+]([O-])[C@@H]1C[C@@H]2C=C[C@H]1CC2
inactive: [1] 10.1% | [2] 0.2% | [3] 2.6% | [4] -1.3% | [5] 0.3% | [6] 0.15%

Cc1ccc(SSCC(O)C(O)CSSc2ccc(C)cc2)cc1 (stereo unspecified)
inactive: [1] 11.6% | [2] -18.6% | [3] -30.6% | [4] 21.8% | [5] -5.6% | [6] 10.1%

CCC1COC(Nc2cccc3c2CCCC3)=N1 (stereo unspecified)
inactive: [1] -0.05% | [2] -6.7% | [3] -8.75% | [4] -30.4% | [5] 17.7% | [6] 4.55%

CCN(c1ccccc1)c1nsc(Cl)n1
inactive: [1] -3.25% | [2] -10.8% | [3] -15.9% | [4] -9.4% | [5] 8.25% | [6] -16%

COC(=O)c1ccc(OC(=O)Nc2ccc(SC)cc2)cc1
inactive: [1] 3.2% | [2] 40.5% | [3] 25.4% | [4] -3.4% | [5] 34.2% | [6] 11.7%

CCCCC/C(=N\NC(N)=O)C1=CCCCC1
inactive: [1] 13.1% | [2] 7.6% | [3] -9.6% | [4] -19.9% | [5] -25.4% | [6] 18.4%

C/C(=N\N=P(c1ccccc1)(c1ccccc1)c1ccccc1)C(C)(C)C
inactive: [1] 8.35% | [2] 10.2% | [3] 1.75% | [4] 11.9% | [5] 4.5% | [6] 31.7%

Nc1cccc(S(=O)(=O)Nc2ccccc2)c1
inactive: [1] 19.6% | [2] 25.6% | [3] 1.55% | [4] -6.6% | [5] 0.65% | [6] 10%

N#C/C(=C/N1C(=O)/C(=C/c2ccc([N+](=O)[O-])cc2)SC1=S)C(N)=O
inactive: [1] 45% | [2] 56.5% | [3] 63.4% | [4] 54.3% | [5] 45% | [6] 42%

CCOC(=O)c1cc(C)nc2c(Cl)cc(Cl)cc12
inactive: [1] 13% | [2] 10.8% | [3] -34.4% | [4] -2.9% | [5] 10.4% | [6] 7.95%

CCOCCOCCOc1c(Cl)cc(Cl)cc1Cl
inactive: [1] -6.65% | [2] 1.9% | [3] -7.35% | [4] -46% | [5] 30.2% | [6] -21.6%

CC(=O)OCC1OC(n2cnc([N+](=O)[O-])c2C#N)C(OC(C)=O)C1OC(C)=O (stereo unspecified)
inactive: [1] 28.6% | [2] 14.7% | [3] 22.3% | [4] 30.1% | [5] 3.45% | [6] 34.3%

O=C1C(OCc2ccccc2)=C(OCc2ccccc2)C(=O)c2ccccc21
inactive: [1] 14.2% | [2] 3.1% | [3] 31.6% | [4] 10.2% | [5] -30.1% | [6] 36.3%

C=C(C)C1CC=C(C)/C(=N\O)C1 (stereo unspecified)
inactive: [1] -5.15% | [2] -9.9% | [3] -17.4% | [4] 3.05% | [5] 15% | [6] -5.6%

C=C(C)CCC[C@@H](C)C1CCC2(C)[C@@H]3CCC4C(C)(C)[C@@H](O)CC[C@@]45C[C@@]35CC[C@]12C (stereo partly specified)
inactive: [1] 31.1% | [2] 0.45% | [3] 25.4% | [4] 0.5% | [5] 18% | [6] 23.1%

NC1=C(O)/C(=N/NS(=O)(=O)c2ccccc2)C(c2cccc(Cl)c2)O1 (stereo unspecified)
inactive: [1] 30.4% | [2] 23.4% | [3] 48.5% | [4] 13.8% | [5] 11.7% | [6] 21.7%

CCCCCCCC/C=C\CCCCCCCC(=O)N(CCOC(=O)CCC(=O)OCCN(C(=O)CCCCCCC/C=C\CCCCCCCC)C1CCCCC1)C1CCCCC1
inactive: [1] -5.15% | [2] -9.25% | [3] -17.4% | [4] -3.2% | [5] -4.25% | [6] 16.8%

O=C(O)c1ccccc1CC(Cc1ccccc1)C(=O)O (stereo unspecified)
inactive: [1] -14.7% | [2] -3.4% | [3] -10.9% | [4] -8.5% | [5] -12.4% | [6] 14%

COC(=O)C(=O)c1c(C2CC2)[nH]c2[nH]n(-c3ccccc3)c(=O)c2c1=O
inactive: [1] 11% | [2] 20.1% | [3] 12.4% | [4] -9.2% | [5] -1.1% | [6] 3.6%

CC1C2(C)OC(=N)C(C#N)(C(c3ccccc3)O2)C1(C#N)C#N (stereo unspecified)
inactive: [1] 8.7% | [2] -5.15% | [3] -13.4% | [4] 6.25% | [5] -3.2% | [6] -23.6%

CN(C)c1ccc(Cc2ccc(N(C)C)cc2)cc1
inactive: [1] -4.1% | [2] -6.3% | [3] -16.9% | [4] -23.6% | [5] 10.4% | [6] 7%

COc1cc(C)c(/C=C/C(=O)N2C(=O)OC[C@@H]2c2ccccc2)c(C)c1
inactive: [1] 4.35% | [2] -8.75% | [3] 21.1% | [4] 26.9% | [5] 19.1% | [6] 18.2%
